Measured values published in PubChem BioAssay AID1159580 (chemical genetic matrix, 2015).
“And” between values parts separate entries of the source, which are not always exact repeats. Equal entries are not always repeated. The whole screen tested about 5,500 compounds, of which about 2,000 (36%) were called active. About 18% were inconclusive and are not listed. Rule as the data show it: active = normalized growth mostly below about 0.91 (no sharp cut-off); inconclusive = no clear call, values can overlap the other calls; inactive = mostly above about 0.92. This is one part of the list.

Assay: chemical genetic growth profiling, strain panel (AID 1159580);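 also: tested at 20 µM; growth read once vehicle control cultures reached saturation at 30 °C; 1 = growth at the plate median or of vehicle wells; lower values mean less growth of the strain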
Details: S. cerevisiae deletion strains, growth OD

Measured: normalized growth

CC(=O)OC1CCC2C3CCc4cc(O)ccc4C3CCC12C (stereo not given)
inactive: locus YAL021C, strain ccr4, hits give low values 0.975 | locus YAL026C, strain drs2, hits give low values 0.96 | locus YAL030W, strain snc1, hits give low values 0.984 | locus YBR009C, strain hhf1, hits give low values 0.969 | locus YBR021W, strain FUR4, hits give low values 0.934 | locus YBR171W, strain sec66, hits give low values 0.996 | locus YBR229C, strain ROT2, hits give low values 1.01 | locus YBR231C, strain swc5, hits give low values 0.966 | locus YBR279W, strain paf1, hits give low values 0.979 | locus YCL011C, strain gbp2, hits give low values 0.929 | locus YCL016C, strain dcc1, hits give low values 0.954 | locus YCL029C, strain bik1, hits give low values 0.99 | locus YCL061C, strain MRC1, hits give low values 0.984 | locus YCL069W, strain vba3, hits give low values 1.02 | locus YCR088W, strain abp1, hits give low values 0.957 | locus YDL005C, strain med2, hits give low values 0.973 | locus YDL035C, strain GPR1, hits give low values 0.973 | locus YDL040C, strain nat1, hits give low values 1.01 | locus YDL074C, strain BRE1, hits give low values 0.827 | locus YDL101C, strain DUN1, hits give low values 0.98 | locus YDL134C, strain PPH21, hits give low values 0.973 | locus YDL185W, strain tfp1, hits give low values 1.02 | locus YDL192W, strain arf1, hits give low values 1.03 | locus YDR001C, strain nth1, hits give low values 0.999 | locus YDR069C, strain doa4, hits give low values 0.957 | locus YDR101C, strain arx1, hits give low values 1 | locus YDR150W, strain NUM1, hits give low values 1.01 | locus YDR162C, strain NBP2, hits give low values 1 | locus YDR297W, strain sur2, hits give low values 0.993 | locus YDR318W, strain mcm21, hits give low values 1 | locus YDR334W, strain swr1, hits give low values 1.01 | locus YDR335W, strain msn5, hits give low values 0.921 | locus YDR388W, hits give low values 0.997 | locus YDR502C, strain sam2, hits give low values 0.991 | locus YEL003W, strain gim4, hits give low values 0.993 | locus YEL037C, strain rad23, hits give low values 1 | locus YEL061C, strain CIN8 (second series), hits give low values 0.978 | locus YEL061C, strain CIN8, hits give low values 0.998 | locus YER015W, strain faa2, hits give low values 0.981 | locus YER110C, hits give low values 0.995 | locus YER111C, strain swi4, hits give low values 0.955 | locus YER155C, strain BEM2 (second series), hits give low values 0.934 | locus YER167W, strain BCK2, hits give low values 0.988 | locus YFR010W, strain ubp6, hits give low values 0.963 | locus YGL078C, strain dbp3, hits give low values 1.01 | locus YGL086W, strain mad1, hits give low values 0.979 | locus YGL167C, strain pmr1, hits give low values 0.999 | locus YGL173C, strain kem1, hits give low values 0.991 | locus YGL227W, strain vid30, hits give low values 1.01 | locus YGL240W, strain doc1, hits give low values 0.968 | locus YGL248W, strain PDE1, hits give low values 0.954 | locus YGL253W, strain hxk2, hits give low values 0.96 | locus YGR078C, strain PAC10, hits give low values 0.899 | locus YGR135W, strain pre9, hits give low values 1.03 | locus YGR229C, strain SMI1, hits give low values 0.849 | locus YGR252W, strain gcn5, hits give low values 0.986 | locus YHR013C, strain ard1, hits give low values 0.985 | locus YHR027C, strain rpn1, hits give low values 0.975 | locus YHR030C, strain SLT2, hits give low values 1.01 and 0.911 | locus YHR079C, strain IRE1 (second series), hits give low values 1 | locus YHR079C, strain IRE1, hits give low values 0.938 | locus YHR094C, strain hxt1, hits give low values 1.02 | locus YHR129C, strain ARP1, hits give low values 1 | locus YHR142W, strain chs7, hits give low values 0.903 | locus YHR200W, strain rpn10, hits give low values 1.02 | locus YIL066C, strain RNR3, hits give low values 0.962 | locus YIL073C, strain SPO22, hits give low values 0.957 | locus YIL125W, strain kgd1, hits give low values 1.01 | locus YIR030C, strain dcg1, hits give low values 1.02 | locus YJL092W, strain hpr5, hits give low values 0.986 | locus YJL095W, strain BCK1 (second series), hits give low values 1 | locus YJL095W, strain BCK1, hits give low values 0.892 and 0.899 | locus YJL115W, strain asf1, hits give low values 1.01 | locus YJL129C, strain trk1, hits give low values 0.92 | locus YJL134W, strain LCB3, hits give low values 1.01 | locus YJL154C, strain vps35, hits give low values 0.988 | locus YJL164C, strain tpk1, hits give low values 0.954 | locus YJL166W, strain qcr8, hits give low values 0.974 | locus YJL168C, strain set2, hits give low values 1.01 | locus YJL187C, strain SWE1 (second series), hits give low values 0.944 | locus YJR043C, strain POL32, hits give low values 0.938 | locus YJR066W, strain TOR1, hits give low values 0.905
active: locus YBL061C, strain skt5, hits give low values 0.893 | locus YBR023C, strain chs3, hits give low values 0.881 | locus YDR137W, strain rgp1, hits give low values 0.797 | locus YDR159W, strain sac3, hits give low values 0.842 | locus YDR195W, strain ref2 0.746 | locus YDR392W, strain spt3, hits give low values 0.608 | locus YER016W, strain bim1, hits give low values 0.918 | locus YER155C, strain BEM2, hits give low values 0.913
